# Results from PubChem BioAssay (NCATS).
# Results filed as inconclusive are left out. Where a call stands in place of a potency, no number is given. Calls of active or inactive are those of the source. Calls follow the shape of the dose curve; as a rule, active = well fitted cell-killing curve with a large enough effect; inconclusive = small, poorly fitted or top-dose-only effect, or effect the other way; inactive = flat fitted curve, though single readings scatter.
# Test system: CASKI
# Test: Primary qHTS to identify gynecologic anti-cancer compounds using libraries of approved drugs and bioactive compounds (AID 1345084); also: nearly all actives have a fitted effect of over 55% in size
# Conditions: Gynecologic cancer cell panel viability, ATPlite luminescence, 48 h; series mostly up to 57.5 µM
# Procedure, shortened: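 Five-point cytotoxicity, 48 h drug exposure at 37 C, 5% CO2, on cells seeded 16 h beforehand. ATP content read by ATPlite luminescence.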
row,Structure (SMILES),Potency
1,CC(=O)C12OC(C)(C)OC1CC1C3CCC4=CC(=O)C=CC4(C)C3(F)C(O)CC12C (configuration not stated),inactive
2,COC(=O)C1=CO[C@@H](O[C@@H]2O[C@H](CO[C@@H]3O[C@H](COC(=O)/C=C/c4cc(OC)c(O)c(OC)c4)[C@@H](O)[C@H](O)[C@H]3O)[C@@H](O)[C@H](O)[C@H]2O)[C@@H]2C(CO)=CC[C@H]12,inactive
3,CC1=C2C3OC(=O)C(C)C3(O)CCC2(C)CCC1O (configuration not stated),inactive
4,COc1ccccc1Oc1ccc(N(Cc2cccnc2)S(=O)(=O)CC(F)(F)F)cc1,inactive
5,O=C(/C=C/c1ccc(O)cc1)N[C@@H](Cc1ccc(O)cc1)C(=O)O,inactive
6,CC1=C(C)C(=O)OC(C(C)C2CCC3C4C5OC5C5(O)CC(OC6OC(CO)C(OC7OC(C)C(O)C(O)C7O)C(O)C6O)CC(O)C5(C)C4CCC23C)C1 (configuration not stated),inactive
7,C=C[C@H]1CN2CC[C@H]1C[C@@H]2C(O)c1ccnc2ccc(OC)cc12 (some centres not stated),inactive
8,C=C[C@H]1C(O[C@@H]2O[C@H](CO)[C@@H](O)[C@H](O)[C@H]2O)OC=C2C(=O)N3CCc4c([nH]c5ccccc45)C3CC21 (some centres not stated),inactive
9,O=C(O)/C=C/c1ccc(O)c(O[C@@H]2O[C@H](CO)[C@@H](O)[C@H](O)[C@H]2O)c1,inactive
10,C=C(C(=O)O)C1CC(O)C2(C)CCCC(=C)C2C1 (configuration not stated),inactive
11,CC1CCC2(C(=O)O)CCC3(C)C(=CCC4C5(C)CCC(OC(=O)/C=C/c6ccccc6)C(C)(C)C5CCC43C)C2C1C (configuration not stated),inactive
12,C=C[C@H]1[C@H](O[C@@H]2O[C@H](CO)[C@@H](O)[C@H](O)[C@H]2O)OC=C(C(=O)OC)[C@H]1CC(=O)O,inactive
